Values joined by “and” are separate entries in the source; they are usually repeats but may differ in a detail not shown here. Equal values may be shown once. Inconclusive results are not listed. A structure can be active in one record and inactive in another. Active and inactive are the calls of the source. Unless noted, the call rests on the fitted dose curve; in most records, active means well fitted curve in the direction sought with a large enough effect in the repeat runs; inconclusive means weak or mixed curves; inactive means no such curve, though single readings can be large; an effect the other way counts as inactive or inconclusive.
Legend:
[1] = A CellTox Green Cytotoxicity Assay to monitor cytotoxicity in HEK293 cells - 32 hour (AID 1224881); further: nearly all actives have a fitted effect of over 40% in size
How it was run: (§1)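 Seeding of HEK293 cells together with cytotoxicity dye preceded a 5 h incubation at 37 C/5% CO2. Test compounds in DMSO were then added and fluorescence monitored across 40 h.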

[2] = A CellTox Green Cytotoxicity Assay to monitor cytotoxicity in HepG2 cells - 0 hour (AID 1224882); further: nearly all actives have a fitted effect of over 35% in size
How it was run: (§2)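 Nonlytic assay: viable cells exclude the dye, so fluorescence scales with cell death. HepG2 at 600 cells/well, compounds added after 5 h, signal read across 40 h.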

[3] = A CellTox Green Cytotoxicity Assay to monitor cytotoxicity in HepG2 cells - 32 hour (AID 1224883); further: nearly all actives have a fitted effect of over 50% in size
How it was run: as §2

[4] = A CellTox Green Cytotoxicity Assay to monitor cytotoxicity in HEK293 cells - 8 hour (AID 1224884); further: nearly all actives have a fitted effect of over 35% in size
How it was run: as §1

[5] = qHTS RealTime-Glo MT Cell Viability Assay in HepG2 cells - 16 hour (AID 1224885); further: nearly all actives have a fitted effect of over 50% in size
How it was run: (§3)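 Real-time, nonlytic viability: 600 HepG2 cells/well mixed with NanoLuc enzyme plus prosubstrate; 5 h settle, compound (DMSO) added by pintool; luminescence monitored over 40 h at 37 C.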

[6] = qHTS RealTime-Glo MT Cell Viability Assay in HEK293 cells - 8 hour (AID 1224887); further: top concentration of the series differs between compounds; nearly all actives have a fitted effect of over 50% in size
How it was run: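 Tox21 screen in HEK293 using RealTime-Glo MT chemistry, with cells and reagent co-dispensed. Luminescence proportional to viable cell number was captured at intervals during 40 h compound exposure at 37 C.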

[7] = qHTS RealTime-Glo MT Cell Viability Assay in HepG2 cells - 0 hour (AID 1224889); further: nearly all actives have a fitted effect of over 50% in size
How it was run: as §3

[8] = A CellTox Green Cytotoxicity Assay to monitor cytotoxicity in HepG2 cells - 8 hour (AID 1224890); further: nearly all actives have a fitted effect of over 45% in size
How it was run: as §2

[9] = qHTS assay to identify small molecule antagonists of the estrogen receptor alpha (ER-alpha) signaling pathway using the BG1 cell line in the presence of 0.1 nM 17-beta-estradiol - cell viability counter screen (AID 1259241); further: nearly all actives have a fitted effect of over 40% in size
How it was run: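 VM7Luc4E2 cells (endogenous full-length ER-alpha, 4xERE-luciferase), cultured 5 days in charcoal-stripped serum, exposed to compounds with 0.1 nM 17beta-estradiol (final) for 22 hr at 37C. Viability read in same wells as live-cell protease fluorescence after 30 min.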

[10] = qHTS assay to identify small molecule antagonists of the androgen receptor (AR) signaling pathway using the MDA cell line in the presence of 0.5 nM R1881 - cell viability counter screen (AID 1259242); further: nearly all actives have a fitted effect of over 45% in size
How it was run: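 R1881 at 0.5 nM final stimulated MDA-kb2 cells during 16 hr compound treatment at 37C. Cytotoxicity read: CellTiter-Fluor fluorescence after 30 min.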

[11] = target: Estrogen receptor (Homo sapiens) (UniProt P03372); experiment: qHTS assay to identify small molecule antagonists of the estrogen receptor alpha (ER-alpha) signaling pathway using the BG1 cell line in the presence of 0.1 nM 17-beta-estradiol (AID 1259244); further: nearly all actives have a fitted effect of over 50% in size
Chain of Estrogen receptor (Homo sapiens) (P03372 whole entry, looked up): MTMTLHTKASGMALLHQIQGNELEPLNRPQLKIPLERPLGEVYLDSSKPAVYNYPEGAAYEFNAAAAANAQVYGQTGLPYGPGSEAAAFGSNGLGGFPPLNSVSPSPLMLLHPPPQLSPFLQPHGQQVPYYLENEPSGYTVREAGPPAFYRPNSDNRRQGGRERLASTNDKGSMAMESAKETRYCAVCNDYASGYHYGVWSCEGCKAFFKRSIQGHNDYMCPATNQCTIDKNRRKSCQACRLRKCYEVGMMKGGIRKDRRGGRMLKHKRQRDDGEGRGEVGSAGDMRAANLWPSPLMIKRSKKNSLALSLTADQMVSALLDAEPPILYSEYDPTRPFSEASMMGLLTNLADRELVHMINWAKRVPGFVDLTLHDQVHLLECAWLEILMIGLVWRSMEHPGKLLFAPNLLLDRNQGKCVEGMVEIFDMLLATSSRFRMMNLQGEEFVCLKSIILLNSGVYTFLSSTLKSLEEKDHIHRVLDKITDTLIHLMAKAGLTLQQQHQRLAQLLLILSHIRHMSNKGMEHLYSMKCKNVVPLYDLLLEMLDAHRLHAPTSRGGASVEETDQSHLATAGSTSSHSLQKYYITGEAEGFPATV
How it was run: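 VM7Luc4E2; 4xERE-luciferase; 0.1 nM E2 final; 22 h co-incubation, 37C; ONE-Glo luminescence after 30 min at room temperature.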

[12] = qHTS assay to identify small molecule HDAC inhibitors (AID 1259364);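 further: wild-type HCT-116 cells with endogenous class I/II HDAC activity; top concentration of the series differs between compounds; nearly all actives have a fitted effect of over 45% in size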
How it was run: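 Relative class I and II HDAC activity is taken from the luminogenic signal in HCT-116 cells, with compound exposure 2 hr and reagent development 30 min at room temperature.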

[13] = qHTS assay to identify small molecule HDAC inhibitors - cell viability counter screen (AID 1259365)
How it was run: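 Wild-type HCT-116 cells, 1,500/well, cultured overnight, then compound-treated 2 h at 37 C. Viability measured as ATP luminescence with CellTiter-Glo after 30 min at room temperature.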

[14] = qHTS assay to identify small molecule agonists of the sonic hedgehog signaling (Shh) pathway - cell viability counter screen (AID 1259366); further: nearly all actives have a fitted effect of over 50% in size
How it was run: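 NIH/3T3-derived Gli1-Luc reporter cells, 2,000 per well, received compound after 4 h and were treated about 23 h at 37C. Viability measured in the same wells by CellTiter-Fluor fluorescence after 1 h.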

[15] = qHTS assay to identify small molecule antagonists of the sonic hedgehog signaling (Shh) pathway - cell viability counter screen (AID 1259367); further: nearly all actives have a fitted effect of over 55% in size; further: potency means the concentration at half of the fitted maximal effect
How it was run: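 Seed 3T3 Gli1-Luc cells at 2,000 per well; incubate 4 hr; add compound in DMSO, then conditioned medium; incubate at 37C with 5% CO2; add CellTiter-Fluor after 23 hr; read fluorescence 1 hr later.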

[16] = qHTS assay to identify small molecule agonists of the sonic hedgehog signaling (Shh) pathway (AID 1259368; calls by dose curve;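 further: NIH/3T3-derived 3T3Gli1-Luc cells carrying a stable Gli1-driven firefly luciferase reporter; series mostly up to about 92 µM; nearly all actives have a fitted effect of over 15% in size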)
How it was run: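 Mouse fibroblast (NIH/3T3) reporter cells with stably integrated Gli1-Luc were treated 24 hr with compound; firefly luciferase luminescence served as the read-out.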

[17] = qHTS RealTime-Glo MT Cell Viability Assay in HEK293 cells - 24 hour (AID 1224886)
How it was run: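 Cells + reagent dispensed (600 cells/well, HEK293) → 5 h at 37 C/5% CO2 → 23 nL compound in DMSO pinned → 40 h at 37 C → luminescence read at 0, 8, 16, 24, 32, 40 h.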

[18] = A CellTox Green Cytotoxicity Assay to monitor cytotoxicity in HEK293 cells - 16 hour (AID 1224888); further: nearly all actives have a fitted effect of over 35% in size
How it was run: as §1

[19] = target: Androgen receptor (Homo sapiens) (UniProt P10275); experiment: qHTS assay to identify small molecule antagonists of the androgen receptor (AR) signaling pathway using the MDA cell line in the presence of 0.5 nM R1881 (AID 1259243); further: nearly all actives have a fitted effect of over 50% in size
Chain of Androgen receptor (Homo sapiens) (P10275 whole entry, looked up): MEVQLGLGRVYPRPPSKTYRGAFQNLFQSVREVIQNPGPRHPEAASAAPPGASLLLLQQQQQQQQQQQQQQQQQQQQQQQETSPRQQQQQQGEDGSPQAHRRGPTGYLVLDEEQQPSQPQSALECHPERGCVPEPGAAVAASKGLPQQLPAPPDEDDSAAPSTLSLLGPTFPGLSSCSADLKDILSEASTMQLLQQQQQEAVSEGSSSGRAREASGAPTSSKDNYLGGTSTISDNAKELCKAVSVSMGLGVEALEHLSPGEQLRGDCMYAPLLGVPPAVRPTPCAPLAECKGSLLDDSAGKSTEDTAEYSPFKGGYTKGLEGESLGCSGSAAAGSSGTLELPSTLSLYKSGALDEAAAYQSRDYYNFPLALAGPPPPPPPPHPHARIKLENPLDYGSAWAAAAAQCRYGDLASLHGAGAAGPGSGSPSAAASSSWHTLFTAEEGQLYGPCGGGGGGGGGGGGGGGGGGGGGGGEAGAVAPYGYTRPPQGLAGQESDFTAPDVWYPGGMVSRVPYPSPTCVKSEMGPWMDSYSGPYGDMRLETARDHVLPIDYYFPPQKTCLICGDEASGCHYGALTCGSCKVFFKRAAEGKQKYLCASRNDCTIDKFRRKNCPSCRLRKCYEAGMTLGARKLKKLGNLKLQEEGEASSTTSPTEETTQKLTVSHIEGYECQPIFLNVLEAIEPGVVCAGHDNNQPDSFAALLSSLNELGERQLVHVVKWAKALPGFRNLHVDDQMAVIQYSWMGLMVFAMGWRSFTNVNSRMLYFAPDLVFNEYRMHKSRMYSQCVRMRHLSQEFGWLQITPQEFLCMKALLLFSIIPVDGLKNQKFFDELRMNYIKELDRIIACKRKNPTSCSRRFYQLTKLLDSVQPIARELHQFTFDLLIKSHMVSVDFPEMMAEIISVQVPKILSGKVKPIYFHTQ
How it was run: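 We exposed MDA-kb2 cells to compounds under 0.5 nM R1881 stimulation for 16 hr at 37C and quantified MMTV-driven luciferase by luminescence.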
On the % scale 0 is the no-effect control and ±100 the full control effect.

OCC(CO)(CO)CO
inactive: Potency [1] | Potency [2] | Potency [3] | Potency [4] | Potency [5] | Potency [6] | Potency [7] | Potency [8] | Potency [9] | Potency [10] | Potency [11] | Potency [12] | Potency [13] | Potency [14] | Potency [15] | Potency [16]

Cc1ccccc1C=O
inactive: Potency [1] | Potency [2] | Potency [3] | Potency [4] | Potency [5] | Potency [17] | Potency [6] | Potency [7] | Potency [8] | Potency [9] | Potency [10] | Potency [11] | Potency [12] | Potency [13] | Potency [14] | Potency [15] | Potency [16]

CC(=O)OCCC(C)C
inactive: Potency [1] | Potency [2] | Potency [3] | Potency [4] | Potency [5] | Potency [17] | Potency [6] | Potency [18] | Potency [7] | Potency [8] | Potency [9] | Potency [10] | Potency [12] | Potency [13] | Potency [14] | Potency [15] | Potency [16]

CCCCC(CC)COC(=O)c1ccc(C(=O)OCC(CC)CCCC)cc1 (stereo not drawn)
inactive: Potency [1] | Potency [2] | Potency [3] | Potency [4] | Potency [5] | Potency [17] | Potency [6] | Potency [18] | Potency [7] | Potency [8] | Potency [9] | Potency [10] | Potency [19] | Potency [12] | Potency [13] | Potency [14] | Potency [15] | Potency [16]

C1CCCNCC1
inactive: Potency [1] | Potency [2] | Potency [3] | Potency [4] | Potency [5] | Potency [6] | Potency [7] | Potency [8] | Potency [9] | Potency [10] | Potency [11] | Potency [12] | Potency [14] | Potency [15] | Potency [16]

CCCCCCCCCCCC(=O)N(C)CC(=O)O
inactive: cytotoxicity increase [1] 0.815% [at 6.97 µM] | Potency [2] | cytotoxicity increase [3] 2.96% [at 6.97 µM] | Potency [4] | Potency [5] | Potency [17] | Potency [6] | Potency [18] | Potency [7] | Potency [8] | Potency [9] | Potency [10] | Potency [12] | Potency [14] | Potency [15] | Potency [16]

O=[N+]([O-])c1cc(C(F)(F)F)ccc1Cl
inactive: Potency [1] | Potency [2] | Potency [3] | Potency [4] | Potency [5] | Potency [17] | Potency [6] | Potency [7] | Potency [8] | Potency [9] | Potency [10] | Potency [19] | Potency [12] | Potency [13] | Potency [14] | Potency [15] | Potency [16]

CCCCCC(C)=O
inactive and 54.5 µM (active): Potency [15]
inactive: Potency [1] | Potency [2] | Potency [3] | Potency [4] | Potency [5] | Potency [17] | Potency [6] | Potency [18] | Potency [7] | Potency [8] | Potency [9] | Potency [10] | Potency [12] | Potency [13] | Potency [14] | Potency [16]
